Screens as filed in PubChem.
12-LOX inh: ALOX12 (human) lipoxygenase inhibition. P18054. purified 12hLO, xylenol orange hydroperoxide absorbance. Potency, µM (doses to about 108 µM), without a hit: top-dose activity change, negative = inhibition, actives largely listed as inhibitors. actives 1.1% (n = 580,000); note: potency is the fitted concentration of half-maximal effect
Target sequence (P18054 whole entry, looked up): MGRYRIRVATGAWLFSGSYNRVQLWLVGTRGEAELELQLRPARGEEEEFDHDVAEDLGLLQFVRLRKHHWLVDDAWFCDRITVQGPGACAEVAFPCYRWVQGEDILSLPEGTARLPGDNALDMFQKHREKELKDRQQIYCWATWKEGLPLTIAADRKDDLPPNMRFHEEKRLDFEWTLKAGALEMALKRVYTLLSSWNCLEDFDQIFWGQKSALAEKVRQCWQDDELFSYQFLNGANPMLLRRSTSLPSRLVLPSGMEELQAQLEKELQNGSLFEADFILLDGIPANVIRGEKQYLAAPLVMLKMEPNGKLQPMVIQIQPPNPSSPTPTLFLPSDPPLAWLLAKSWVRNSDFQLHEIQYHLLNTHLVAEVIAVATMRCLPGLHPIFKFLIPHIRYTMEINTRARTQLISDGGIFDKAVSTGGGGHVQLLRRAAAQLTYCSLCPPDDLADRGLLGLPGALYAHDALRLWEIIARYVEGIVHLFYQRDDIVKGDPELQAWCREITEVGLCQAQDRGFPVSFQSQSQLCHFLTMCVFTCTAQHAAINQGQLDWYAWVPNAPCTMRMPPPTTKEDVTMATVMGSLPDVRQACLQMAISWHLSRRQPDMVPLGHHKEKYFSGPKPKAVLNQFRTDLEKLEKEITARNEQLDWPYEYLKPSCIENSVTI
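Purified human 12hLO at 150 nM in 25 mM Hepes, 0.01% Triton X-100, pH 7.0, preincubated 15 min at room temperature with compound. Reaction started with 40 uM arachidonic acid, 30 min at room temperature. Hydroperoxide measured by Fe-xylenol orange, 573/405 nm absorbance ratio.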
DT40 TDP1 CPT: growth inhibition of DT40 Tdp1-/-;hTDP1 cells with camptothecin (screen for TDP1 inhibitors); chicken DT40 Tdp1-/-;hTDP1 cells + 20 nM CPT, ATP luminescence, 48 h; Potency, µM (top dose mostly 46.2 µM), inactives show at the top dose activity change, negative = growth inhibition, usual class: inhibitors; actives 12% (n = 420,000); note: potency is the fitted concentration of half-maximal effect; nearly all actives have a fitted effect of over 55% in size
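Chicken DT40 Tdp1-/- cells stably complemented with human TDP1 were seeded at 400 cells/well in medium containing 20 nM camptothecin, exposed to pin-transferred compounds, and grown at 37 °C for at least 48 hr. Viability was read as ATP luminescence.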
IL1B secr inh: inflammasome signaling inhibition, IL-1 beta readout. THP-1 LPS/ATP IL-1B secretion, AlphaLISA, 16 h; hits give low values. activity change, % at 57.5 µM. AID 743279. actives 4.7% (n = 360,000); in the data active = activity change below about -50%; inconclusive = mostly about -30% to -49%
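Secreted IL-1B measured by AlphaLISA bead assay after 16 h compound exposure of THP-1 cells; compounds (final up to 57.5 uM) added 1 h before LPS (250 ng/mL) and ATP (1.25 mM) stimulation; lower signal means less secretion.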
HT1080 IDH1KD tx: kills HT-1080 cells with IDH1 knockdown. HT-1080 IDH1 knockdown viability, ATP luminescence, 48 h. Potency, µM (highest dose often 46.1 µM), for inactives: at the top dose activity, negative = toxicity, hits mostly cytotoxic. actives 2% (n = 360,000). AID 686971;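 note: potency is the fitted concentration of half-maximal effect; 0% = DMSO wells and -100% = cell-free medium wells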
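Assay cells: HT-1080 with IDH1 knockdown, 750 per well, RPMI/5% FBS. Exposure: 48 h at 37 °C following 2 h pre-incubation. Read: CellTiter-Glo luminescence; fitted concentration-response, curve class assigned.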
TDP1 cell noCPT: qHTS for Inhibitors of human tyrosyl-DNA phosphodiesterase 1 (TDP1): qHTS in cells in absence of CPT; DT40 Tdp1-/- hTDP1 cells, no CPT, ATP luminescence, 48 h; actives 15% (n = 420,000); Potency, µM (highest dose often 46.2 µM), without a hit: top-dose activity change, negative = growth inhibition, actives largely listed as inhibitors; note: potency is the fitted concentration of half-maximal effect; nearly all actives have a fitted effect of over 55% in size
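Growth of hTDP1-complemented DT40 Tdp1-knockout cells is measured by ATP luminescence after at least 48 hr compound exposure at 37 °C, with DMSO substituting for the 20 nM CPT used in the parallel screen.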
HT1080NT lethal: kills 2HG-producing HT-1080-NT fibrosarcoma cells. HT-1080-NT fibrosarcoma viability, CellTiter-Glo ATP luminescence, 48 h. actives 1.6% (n = 360,000). Potency, µM (doses to about 46.1 µM), inactives show top-dose activity, negative = less viability, hits mostly cytotoxic. AID 686970;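 note: NT is the 2HG producing partner of a matched IDH1 knockdown line; potency is the fitted concentration of half-maximal effect; 0% = DMSO-treated cells and -100% = media-only wells without cells; nearly all actives have a fitted effect of over 55% in size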
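A 48-hour cytotoxicity screen used HT-1080-NT cells plated 2 hours before compound delivery. ATP-based CellTiter-Glo luminescence measured viability, normalized to DMSO and no-cell controls.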
* hit, by the source's call; [ ] = remark or other dose. The entries come from a sample that favours hits as a whole. Unless noted, calls come from the whole dose curve; as a rule, active = well fitted curve in the direction sought with a large enough effect; inconclusive = small, poorly fitted or top-dose-only effect, or another doubt; inactive = no such curve, though single readings can be large; an effect the other way counts as inactive or inconclusive. Unless noted, % is set by controls: 0 for no effect and ±100 for the full control effect.

`CC1=CC(=O)c2ccccc2C1=O` gave 12-LOX inh inconclusive, DT40 TDP1 CPT 8.2µM*, IL1B secr inh 21.1, HT1080 IDH1KD tx 4.8%, TDP1 cell noCPT 4.61µM* and HT1080NT lethal 27.4%.
Screening COc1ccc(CCNS(=O)(=O)c2ccc(S(=O)(=O)N3CCCC3)cc2)cc1OC returned 12-LOX inh -27.2%, DT40 TDP1 CPT inconclusive, IL1B secr inh -8.0, HT1080 IDH1KD tx 1.4%[9.24 µM], TDP1 cell noCPT inconclusive and HT1080NT lethal -23.6%.
`CCOc1ccccc1NC(=O)C1CCN(S(=O)(=O)c2c(C)noc2/C=C/c2ccco2)CC1` gave 12-LOX inh inconclusive, DT40 TDP1 CPT inconclusive and TDP1 cell noCPT 18.4µM*.
`ClCCn1c(CCl)nc2ccc(Cl)cc21` gave 12-LOX inh 10µM*, DT40 TDP1 CPT inconclusive, IL1B secr inh 19.7, HT1080 IDH1KD tx -0.5%, TDP1 cell noCPT 16.4µM* and HT1080NT lethal -12.9%.
`CC(C)C[C@@H](CN1CCC[C@H]1CN1C(=O)C(=O)NC[C@@H]1Cc1ccccc1)N1C[C@H](Cc2ccccc2)N(CC2CCCCCC2)C(=O)C1=O` gave 12-LOX inh -7.0%, DT40 TDP1 CPT 18.4µM*, IL1B secr inh -79.8*, HT1080 IDH1KD tx inconclusive, TDP1 cell noCPT inconclusive and HT1080NT lethal -9.6%.
CCN1CCC(N2C[C@@H](COC)[C@H](c3nc(C)no3)C2)CC1 was read as 12-LOX inh 54.7%.
For COc1ccc(-c2ccc([C@H]3[C@H]4C=CC[C@@H](C)[C@@H]4C(=O)N3Cc3ccccc3)c(F)c2)cc1C the results were 12-LOX inh -3.2%, DT40 TDP1 CPT 14.6µM*, IL1B secr inh 10.7, HT1080 IDH1KD tx -6.9%, TDP1 cell noCPT 14.6µM* and HT1080NT lethal -15.3%.
For CC(=CC(=O)c1ccccc1)c1ccccc1 the results were 12-LOX inh -1.5%, DT40 TDP1 CPT -5.7%, IL1B secr inh -5.0, HT1080 IDH1KD tx 16.2%, TDP1 cell noCPT -17.8% and HT1080NT lethal -1.3%.
Cc1ccc2nc(COc3ccccc3NC(=O)c3ccccc3C)cc(=O)n2c1 was read as 12-LOX inh -15.8%, DT40 TDP1 CPT -19.0% and TDP1 cell noCPT inconclusive.
For CCn1nccc1C(=O)NCCc1ncc(C)n1Cc1ccccc1 the results were 12-LOX inh 53.4%.
O=C(CCCSc1ccc(Cl)cc1)Nc1cc(S(=O)(=O)N2CCOCC2)ccc1O was read as 12-LOX inh inconclusive, DT40 TDP1 CPT 18.4µM*, IL1B secr inh 27.6, HT1080 IDH1KD tx -5.7%, TDP1 cell noCPT 23.1µM* and HT1080NT lethal -8.8%.
For O=C(Nc1ccc(OCC(F)(F)C(F)F)c(C(F)(F)F)c1)c1ccccc1O the results were 12-LOX inh -25.5%, DT40 TDP1 CPT inconclusive, IL1B secr inh inconclusive, HT1080 IDH1KD tx 13µM*, TDP1 cell noCPT 18.4µM* and HT1080NT lethal 16.4µM*.
Screening Cc1nc(C)c(-c2ccc(SCC(=O)Nc3ccccc3F)nn2)s1 returned 12-LOX inh -18.0%, DT40 TDP1 CPT inconclusive and TDP1 cell noCPT 14.6µM*.
COc1ccc(OC)c(CNS(=O)(=O)c2ccc(-c3coc(C)n3)cc2)c1 was read as 12-LOX inh -3.7%, DT40 TDP1 CPT inconclusive and TDP1 cell noCPT 20.6µM*.
For CC(=O)Cc1nsc(NC(=O)c2cccs2)n1 the results were 12-LOX inh 0.0%, DT40 TDP1 CPT inconclusive, IL1B secr inh 7.7, HT1080 IDH1KD tx -1.2%, TDP1 cell noCPT 23.1µM* and HT1080NT lethal -0.5%.
`Cc1cc(C)cc(-c2ccc(C(=O)N3CCC(Oc4cccnc4)CC3)cn2)c1` gave 12-LOX inh 51.4%.
Screening COc1ccccc1OCC(O)CN1CCN(C(=O)c2ccccc2)CC1 (stereo unspecified) returned 12-LOX inh inconclusive, DT40 TDP1 CPT 16.0%, IL1B secr inh 10.1, HT1080 IDH1KD tx 12.4%, TDP1 cell noCPT -7.7% and HT1080NT lethal 16.6%.
`CC1CCN(S(=O)(=O)c2ccc3ncn(CC(=O)Nc4ccccc4C(F)(F)F)c(=O)c3c2)CC1` gave 12-LOX inh -6.3%, DT40 TDP1 CPT 20.6µM* and TDP1 cell noCPT inconclusive.
`CCC1(O)CCC12CCN(C(=O)CC1CCCC1)CC2` (stereo unspecified) gave 12-LOX inh 39.4%.
For COc1cccc(CNC(=O)c2ccc(Cn3c(SCc4ccccc4)nc4cccnc43)cc2)c1 the results were 12-LOX inh -8.6%, DT40 TDP1 CPT 8.2µM* and TDP1 cell noCPT inconclusive.
CCCCNS(=O)(=O)c1ccc(N2CCCCS2(=O)=O)cc1 was read as 12-LOX inh inconclusive, DT40 TDP1 CPT inconclusive and TDP1 cell noCPT 23.1µM*.
Screening Cc1ccc(/C=C/c2nc(N)nc(-c3ccccc3O)n2)cc1 returned 12-LOX inh -22.6%.
Screening O=C(Nc1ccc(F)cc1)c1cccc(N2C(=O)C3C4C=CC(C4)C3C2=O)c1 (stereo unspecified) returned 12-LOX inh 1.0%, DT40 TDP1 CPT -7.7%, IL1B secr inh 3.0, HT1080 IDH1KD tx -1.1%, TDP1 cell noCPT inconclusive and HT1080NT lethal 1.1%.
Screening COc1ccc(-c2cccc(NS(=O)(=O)c3cc(C)c(Cl)cc3C)c2)nn1 returned 12-LOX inh -18.2%, DT40 TDP1 CPT 13µM* and TDP1 cell noCPT 23.1µM*.
`Cc1cccnc1NC(N)=S` gave 12-LOX inh inconclusive, DT40 TDP1 CPT -3.0%, IL1B secr inh 9.9, HT1080 IDH1KD tx 13.2%, TDP1 cell noCPT -1.8% and HT1080NT lethal 18.2%.
`Cc1cc(CNC(=O)C2CCCCn3nnnc32)c2[nH]c(-c3ccccc3)c(C)c2c1` (stereo unspecified) gave 12-LOX inh 5.5%.
